Laboratory results published in publication PMC5540273 (PLoS ONE, 2017).

How the values were obtained:
Settings in all cases: concentration: 1 μM, replicates: in singlicate; n = 1
ACVR1 = test system: ACVR1
ACVR2A = test system: ACVR2A
ACVR2B = test system: ACVR2B
ACVRL1 = test system: ACVRL1
ADCK3 = test system: T1, ADCK3
T1 construct: gene CABC1

ADCK4 = test system: ADCK4
AKT1 = test system: AKT1
AKT2 = test system: AKT2
AKT3 = test system: AKT3
ALK = test system: ALK
AMPK-alpha1 = test system: T2, AMPK-alpha1
T2 construct: gene PRKAA1

AMPK-alpha2 = test system: T3, AMPK-alpha2
T3 construct: gene PRKAA2

ANKK1 = test system: ANKK1
ARK5 = test system: T4, ARK5
T4 construct: gene NUAK1

ASK1 = test system: T5, ASK1
T5 construct: gene MAP3K5

ASK2 = test system: T6, ASK2
T6 construct: gene MAP3K6

AURKA = test system: AURKA
AURKB = test system: AURKB
AURKC = test system: AURKC
AXL = test system: AXL
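Also: KINOMEscan kinase panel screen.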

| SMILES | %Inh (ACVR1) | %Inh (ACVR2A) | %Inh (ACVR2B) | %Inh (ACVRL1) | %Inh (ADCK3) | %Inh (ADCK4) | %Inh (AKT1) | %Inh (AKT2) | %Inh (AKT3) | %Inh (ALK) | %Inh (AMPK-alpha1) | %Inh (AMPK-alpha2) | %Inh (ANKK1) | %Inh (ARK5) | %Inh (ASK1) | %Inh (ASK2) | %Inh (AURKA) | %Inh (AURKB) | %Inh (AURKC) | %Inh (AXL) |
| --- | --- | --- | --- | --- | --- | --- | --- | --- | --- | --- | --- | --- | --- | --- | --- | --- | --- | --- | --- | --- |
| CNc1nc(-c2ccc3c(N)n[nH]c3c2)cc(N2C[C@@H](C(=O)Nc3ccccc3)CC[C@H]2C)n1 [GSK2298859] | 0% | 0% | 12% | 0% | 22% | 26% | 0% | 2% | 0% | 3% | 0% | 0% | 1% | 25% | 0% | 12% | 12% | 16% | 43% | 8% |
| CNC(=O)c1ccc(C)c(-n2c(C)cc(OCc3ccc(F)cc3F)c(Br)c2=O)c1 | 0% | 0% | 2% | 0% | 0% | 0% | 0% | 2% | 0% | 0% | 0% | 5% | 0% | 0% | 15% | 0% | 0% | 0% | 0% | 0% |
| CS(=O)(=O)CCNCc1nc(-c2ccc3ncnc(Nc4ccc5c(cnn5Cc5ccccc5)c4)c3c2)cs1.Cl.Cl [GW569716] | 1% | 0% | 0% | 0% | 10% | 54% | 0% | 2% | 0% | 31% | 0% | 0% | 0% | 0% | 0% | 0% | 32% | 29% | 0% | 0% |
| COc1cc2ncnc(Nc3cccc(Br)c3)c2cc1OC.Cl [GI230329] | 0% | 0% | 0% | 0% | 19% | 52% | 0% | 0% | 16% | 0% | 0% | 0% | 8% | 17% | 0% | 6% | 6% | 0% | 6% | 10% |
| COC(=O)c1cccc(NC(=O)NC2CCN(c3ccnc(Nc4ccc(F)cc4)n3)C2)c1 (centres unmarked) [GSK1379725] | 0% | 0% | 0% | 0% | 4% | 23% | 0% | 0% | 0% | 17% | 0% | 0% | 0% | 0% | 0% | 1% | 0% | 39% | 34% | 6% |
| COc1cccc(NC(=O)Nc2ccc(C)c(-c3ccc(C(=O)Nc4ccncc4)cc3)c2)c1 [GSK1398474] | 0% | 0% | 12% | 0% | 30% | 12% | 0% | 16% | 0% | 23% | 0% | 13% | 10% | 20% | 2% | 0% | 14% | 0% | 40% | 25% |
| CCCCc1nn2ncccc2c1-c1ccnc(NC2CC2)n1 [GW684374] | 2% | 0% | 0% | 0% | 61% | 38% | 0% | 0% | 0% | 17% | 0% | 0% | 8% | 12% | 0% | 0% | 30% | 12% | 38% | 0% |
| Cc1c(Cn2c(C)c(C)n3c(=O)cc(N4CCOCC4)nc23)cccc1C(F)(F)F [GSK2328680] | 0% | 0% | 0% | 0% | 2% | 14% | 0% | 0% | 0% | 3% | 0% | 2% | 0% | 0% | 2% | 0% | 0% | 0% | 0% | 0% |
| Nc1ncnc2occ(-c3ccc4c(c3)CCN4C(=O)Cc3cc(F)ccc3F)c12 [GSK2645446] | 0% | 0% | 0% | 0% | 8% | 0% | 0% | 0% | 0% | 0% | 4% | 0% | 3% | 12% | 0% | 0% | 0% | 48% | 40% | 34% |
| COc1ccc(CSc2nnc(-c3ccc4c(c3)CCO4)o2)cc1 | 0% | 0% | 0% | 0% | 0% | 0% | 0% | 0% | 0% | 0% | 0% | 0% | 0% | 33% | 0% | 0% | 0% | 0% | 0% | 0% |
| Fc1ccc(-c2nc[nH]c2-c2ccncc2)cc1 [SB-217360] | 0% | 5% | 50% | 0% | 0% | 18% | 4% | 0% | 0% | 10% | 5% | 0% | 0% | 0% | 0% | 0% | 8% | 33% | 0% | 0% |
| Cc1cnc(N)c(/C=C/c2cncc(C(=O)NCCc3ccc(Cl)cc3Cl)c2)c1.Cl [GSK190937] | 0% | 0% | 0% | 0% | 25% | 13% | 0% | 0% | 0% | 0% | 3% | 18% | 3% | 1% | 2% | 0% | 1% |  | 12% | 5% |
| CS(=O)(=O)CCNCc1nc(-c2ccc3ncnc(Nc4ccc(OCc5ccccc5)c(Cl)c4)c3c2)cs1.Cl [GW582764] | 0% | 17% | 0% | 0% | 9% | 45% | 0% | 31% | 0% | 35% | 0% | 0% | 0% | 0% | 0% | 0% | 0% | 23% | 0% | 0% |
| CN1c2ccc(-c3ccc(C(N)=O)cc3)cc2-c2[nH]ncc2S1(=O)=O | 0% | 8% | 16% | 16% | 0% | 3% | 3% | 0% | 0% | 30% | 0% | 0% | 0% | 0% | 0% | 0% | 0% | 21% | 0% | 5% |
| O=C(Nc1n[nH]c2nc(-c3cccs3)c(Br)cc12)C1CCCC1 [SB-743341] | 0% | 0% | 7% | 9% | 7% | 0% | 0% | 40% | 0% | 1% | 29% | 40% | 35% | 0% | 0% | 12% | 17% | 27% | 10% | 0% |
